Laboratory results published in PubChem BioAssay (NCI).
Compounds without any hit were thinned out: in the full panel of roughly 83,000, 20% have a hit.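 Treatment: one concentration, 48 hours, 96-well format. Scoring: percent growth, with anything below 10 considered active.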 Values without a mark were called inactive. Calls of active or inactive are those of the source.

What was measured:
Assay in all cases: NCI-60 one-dose screen, 48 h (100 = growth as untreated, 0 = no growth, -100 = all killed)
Settings in all cases: 10 µM unless noted
NCI-H23 lung = tested on: NCI-H23 lung
NCI-H226 lung = tested on: NCI-H226 lung
NCI-H322M lung = tested on: NCI-H322M lung
HOP-62 NSCLC = tested on: HOP-62 NSCLC
NCI-H460 lung = tested on: NCI-H460 lung
HOP-92 NSCLC = tested on: HOP-92 NSCLC
NCI-H522 lung = tested on: NCI-H522 lung
A549/ATCC NSCLC = tested on: A549/ATCC NSCLC
786-0 renal = tested on: 786-0 renal
COLO 205 colon = tested on: COLO 205 colon
DU-145 prostate = tested on: DU-145 prostate
MALME-3M melanoma = tested on: MALME-3M melanoma
MDA-MB-231 breast = tested on: MDA-MB-231 breast
RXF 393 renal = tested on: RXF 393 renal
SF-268 CNS = tested on: SF-268 CNS
SF-295 CNS = tested on: SF-295 CNS
SF-539 CNS = tested on: SF-539 CNS
UACC-257 melanoma = tested on: UACC-257 melanoma
M14 melanoma = tested on: M14 melanoma

| Compound | growth (NCI-H23 lung) | growth (NCI-H226 lung) | growth (NCI-H322M lung) | growth (HOP-62 NSCLC) | growth (NCI-H460 lung) | growth (HOP-92 NSCLC) | growth (NCI-H522 lung) | growth (A549/ATCC NSCLC) | growth (786-0 renal) | growth (COLO 205 colon) | growth (DU-145 prostate) | growth (MALME-3M melanoma) | growth (MDA-MB-231 breast) | growth (RXF 393 renal) | growth (SF-268 CNS) | growth (SF-295 CNS) | growth (SF-539 CNS) | growth (UACC-257 melanoma) | growth (M14 melanoma) |
| --- | --- | --- | --- | --- | --- | --- | --- | --- | --- | --- | --- | --- | --- | --- | --- | --- | --- | --- | --- |
| Cn1cc(-c2nc(-c3c[nH]c4c(Cl)nccc34)cs2)c2cc(Br)ccc21 | 99.8% | 81.4% | 93.2% | 82% | 80.2% | 91.2% | 78.7% | 66.6% | 84.6% | 90.4% | 80.3% | 118% | 96.9% | 95.9% | 105% | 91.4% | 82.5% | 54.1% | 73.5% |
| CC1(C)NCCC[C@]2(C)[C@H]3CC[C@@H]4[C@H]5[C@H](C(=O)/C=C/c6ccco6)CC[C@]5(CO)CC[C@@]4(C)[C@]3(C)CC[C@@H]12 | 89.1% | 94.8% | 92.6% | 91.8% | 56.2% | 70.1% | 88.3% | 87.2% | 74.4% | -2.99% (active) | 97.4% | 78.7% | 96.2% | 89.2% | 95.7% | 113% | 87.8% | 91.9% | 91.3% |
| NS(=O)(=O)c1ccc(CCN2C(=O)C=CC2=O)cc1 | 94.6% | 101% | 97.3% | 97.1% | 115% | 108% | 84.6% | 104% | 106% | 123% | 109% | 102% | 104% | 111% | 100% | 102% | 101% | 101% | 107% |
| COc1ccc(-c2nc3sccn3c2/C=C/C(=O)c2ccc3c(c2)OCO3)cc1 | 99.7% | 84.7% | 88.5% | 97.5% | 108% | 82.8% | 57.8% | 95% | 96.8% | 211% | 113% | 84.6% | 76.3% | 117% | 100% | 97.1% | 84.6% | 95.8% | 103% |
| COC(=O)C(CC=O)C(=O)C(=O)Nc1cccc(C(F)(F)F)c1 (stereo not drawn) | 101% | 98.7% | 97.3% | 82.2% | 98.6% | 95.1% | 87.2% | 78.1% | 107% | 110% | 110% | 113% | 90.2% | 103% | 95% | 110% | 99.9% | 66.5% | 106% |
| O=C(Nc1ncc(Cc2cc(Cl)ccc2Cl)s1)c1cccs1 | 71.6% | 81% | 62.7% | 55.1% | 33.8% | 48.4% | 43.9% | 38.3% | 78.3% | 67.5% | 81.1% | 50% | 79.8% | 56% | 74.9% | 50.4% | 73.9% | 78.6% | 42.9% |
| C[C@H]1[C@H](C)CC[C@]2(C(=O)Nc3ccc4ncccc4c3)CC[C@]3(C)C(=CC[C@@H]4[C@@]5(C)CCCNC(C)(C)[C@@H]5CC[C@]43C)[C@H]12 | 51% | 110% | 63.1% | 95.2% | -79.8% (active) | 60.2% | 9.94% (active) | -92.1% (active) | -96.2% (active) | -82.7% (active) | -74.1% (active) | -78.5% (active) | -71.9% (active) | -84.8% (active) | -40.4% (active) | -50.8% (active) | -72.9% (active) | -86.9% (active) | -92% (active) |
| O=C1Nc2cc(Cl)ccc2/C1=C\c1c(-c2ccc(F)cc2)nc2ccccn12 | -20.4% (active) | 7.11% (active) | 39.5% | 3.44% (active) | 0.0437% (active) | 69.8% | -51.5% (active) | 33.5% | 7.55% (active) | -33.1% (active) | -17.9% (active) | 41.4% | 50.3% | -23.8% (active) | 20% | -58.2% (active) | -26.4% (active) | 68.7% | -10.8% (active) |
| COc1cc(/C=C\c2cc(/C=C\c3ccc(O)c(OC)c3)n(C(=O)COc3ccccc3)n2)ccc1O | 1.6% (active) | 9.96% (active) | 30.8% | 8.39% (active) | 7.6% (active) | 14.4% | -39.3% (active) | 8.68% (active) | 1.27% (active) | 79.3% | 9.09% (active) | 7.21% (active) | 11.3% | -44.5% (active) | 12% | 15.5% | -10.3% (active) | 30.5% | 6.75% (active) |
| COc1ccc(C(=O)Cn2c(C(=O)c3ccccc3)nc3ccccc32)cc1 | 28.2% | 38.5% | 78.7% | 40.6% | 8.51% (active) | 54.7% | -28.1% (active) | 31.8% | 43.6% | 51% | 36.7% | 46.6% | 37.6% | 13.1% | 52.9% | 12.2% | 15.1% | 54.3% | 6.97% (active) |
| COc1cc(C2C3=C(COC3=O)N(CCO)c3cc4c(cc32)OCO4)cc(OC)c1OC (stereo not drawn) | 12.2% | 6.36% (active) | 50.3% | 12.6% | -54.3% (active) | 52.1% | -13% (active) | 30.8% | 9.85% (active) | -84.3% (active) | 5.4% (active) | 56.3% | -1.03% (active) | -5.54% (active) | 41.3% | 21.4% | -51.6% (active) | 60.8% | -19.6% (active) |
| Cc1cc(Cl)nc(N(CCNc2ccnc3cc(Cl)ccc23)Cc2ccccn2)n1 | 56.2% | 79.5% | 63.6% | 72.5% | 50.9% | 38% | 54.1% | 63.3% | 38.7% | 57.5% | 73% | 100% | 57.2% | 59.1% | 83.4% | 80.4% | 6.88% (active) | 68.1% | 62.5% |
